This is a sample that favours compounds with a hit; in the whole collection about 2.6% have one here.
Nrf2 inh: Nrf2 qHTS screen for inhibitors | 360,000 compounds, 2.1% hits | Potency, µM (titrated, usually from 46 µM), for inactives: at the highest dose activity change, negative = inhibition, actives largely listed as inhibitors | A549 ARE-Fluc reporter, luciferase luminescence, 18-24 h | AID 504444, 2011; note: potency is the fitted concentration of half-maximal effect; % is set by controls: 0 for no effect and ±100 for the full control effect; nearly all actives have a fitted effect of over 60% in size
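Concentration-response testing used A549 ARE_Fluc cells at 5000 cells/well. Following an 18-24 h compound incubation, viability was read by fluorescence (Ex 405/Em 525) and luciferase output by luminescence.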
Nrf2 activator: qHTS of Nrf2 Activators. AREc32 ARE-luciferase reporter (MCF7-derived line), luminescence, 24 h. Potency, µM (highest dose often 46.1 µM), for the others: at the highest dose activation, hits mostly activators. 410,000 compounds, 0.31% hits. AID 624171, 2012; note: potency is the fitted concentration of half-maximal effect; % of control where 0% means no effect; nearly all actives have a fitted effect of over 65% in size
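Nrf2 activation is followed as ARE-luciferase induction in the AREc32 line after one day of compound treatment; luminescence is read with Steady-Glo.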
A549 tox: Nrf2 qHTS screen for inhibitors: counterscreen for cytotoxicity; A549 ARE-Fluc cells, CellTiter-Fluor viability, 18-24 h; Potency, µM (top dose mostly 46 µM), for inactives: at the top dose activity change, negative = cytotoxicity, most hits filed as inhibitors; 390,000 compounds, 0.16% hits; AID 504648, 2011; note: potency is the fitted concentration of half-maximal effect; % is set by controls: 0 for no effect and ±100 for the full control effect
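A549 ARE_Fluc cells in 5% FBS OPTI-MEM were exposed to compounds in concentration-response for 18-24 h at 37 deg C. Viability was read by CellTiter-Fluor fluorescence (Ex 405/Em 525) after 30 min, before the luciferase read.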
TCR act: Activators of T cell receptors: qHTS campaign. primary human leukocytes, anti-CD3, IL-2 HTRF, 48 h. Potency, µM (top dose mostly 9.22 µM), for the others: top-dose activation of IL-2 secretion, most hits filed as activators. 330,000 tested, under 10 active; note: % of control where 0% means no effect
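Using a-CD3 beads without co-stimulation, primary human leukocytes were exposed to compounds for 48 hr. An HTRF IL-2 kit measured the cytokine, with europium-to-d2 energy transfer producing emission at 665nm upon 320nm excitation.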
CCT modulator: High-Throughput Screening for Modulators of Cytosolic Chaperonin Activity; purified chaperonin ATPase assay, HTRF ADP detection, 30 min; activity change, % (no concentration beside the values), hits read low; 360,000 compounds, 0.3% hits; in the data active = activity change below about -30%; note: % is set by controls: 0 for no effect and ±100 for the full control effect
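Nucleotide hydrolysis assay: TRiC at 20–40 nM final (set by batch activity) with 10 uM ATP, 30 min at 37 °C, in presence of 76 uM compound. Detection by competitive ADP HTRF, 30 min ambient.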
AT treatment: qHTS Assay for Identifying a Potential Treatment of Ataxia-Telangiectasia; F2112 A-T fibroblasts, KAP-1 phosphorylation AlphaLISA; neocarzinostatin DNA damage 30 min before lysis; Potency, µM (top dose mostly 57.5 µM), inactives show top-dose activation, hits mostly activators; 320,000 compounds, 0.19% hits; AID 485349, 2010; note: potency is the fitted concentration of half-maximal effect; % of control where 0% means no effect; nearly all actives have a fitted effect of over 45% in size
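hTERT-immortalized A-T patient fibroblasts (F2112), 500 cells/well in OPTI-MEM, 1% FBS, got compounds for 60 min, then NCS for 30 min at 37C. Lysates were then assayed for phospho-KAP-1 by AlphaLISA (anti-pKAP1 donor, anti-KAP1 acceptor beads), 6 hr at 25C.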
* hit, by the source's call; ? = inconclusive; nt = no result given; [ ] = dose if it differs, or a comment. Unless noted, calls come from the whole dose curve; as a rule, active = well fitted curve in the direction sought with a large enough effect; inconclusive = small, poorly fitted or top-dose-only effect, or another doubt; inactive = no such curve, though single readings can be large; an effect the other way counts as inactive or inconclusive.

SMILES	Nrf2 inh	Nrf2 activator	A549 tox	TCR act	CCT modulator	AT treatment
O=C(c1cccc(C(=O)N(c2ccccn2)C2CCCCC2)c1)N(c1ccccn1)C1CCCCC1	16.4µM*	6.2%	-15.2%	2.3%	2.6	-4.6%
Cc1ccc(OCC(=O)N/N=C\c2cccs2)c([N+](=O)[O-])c1	?	13.8%	10.9%	1.2%[46.1 µM]	0.7	5.2%
O=C(COC(=O)CNC(=O)c1ccc([N+](=O)[O-])o1)Nc1ncc(C(F)(F)F)cc1Cl	?	?	-7.4%	-2.7%	-0.9	22.4µM*
CC(C)c1ccc(C2C3=C(CC(c4ccco4)CC3=O)Nc3nc(C(F)(F)F)nn32)cc1 (stereo not given)	0.9%	nt	5.5%	nt	nt	nt
Cc1cc([N+](=O)[O-])ccc1NCc1ccccc1[N+](=O)[O-]	-13.6%	1.9%	0.9%	-1.2%	-1.0	6.5%
CCC(=O)N1N=C(c2ccc(C)cc2)CC1c1ccco1 (stereo not given)	0.4%	3.5%	-4.3%	5.4%	0.3	-6.7%
CCOC(=O)c1cc(C)n(CC2CCC(C(=O)Nc3cccc(C)c3)CC2)c1C (stereo not given)	-22.8%	0.0%	-7.0%	nt	nt	nt
COc1ccc(-c2csc(NC(=O)c3ccccc3F)c2C(=O)O)cc1	13µM*	-0.7%	-18.9%	-3.8%	0.7	-1.1%
Cc1ccc(-n2ncc(C(=O)NCc3ccc4c(c3)OCO4)c2C2CCN(C(=O)OC(C)(C)C)CC2)cc1C	18.4µM*	-0.1%	-3.9%	nt	nt	nt
COc1cc(NC(=O)c2ccccc2)ccc1NC(=O)c1cc2ccccc2o1	?	8.7%	-7.0%	-21.4%	-1.2	17.5%
N#Cc1ccccc1OCC(=O)NNC(=O)CNC(=O)c1ccc(Br)o1	4.2%	-0.6%	-0.5%	-0.5%	-1.7	-3.5%
O=C(Nc1ccncc1)c1ccc(NS(=O)(=O)c2ccc3[nH]c(=O)[nH]c3c2)cc1	4.8%	-0.6%	-0.5%	1.4%	0.3	-6.5%
Cc1ccc(C)c(S(=O)(=O)NCCC(=O)N2CCCC(C(N)=O)C2)c1 (stereo not given)	-12.2%	-0.2%	9.0%	12.9%	2.1	-3.9%
CCn1c(COc2c(C)cccc2C)nnc1SCC(=O)N1CCN(c2ccccc2)CC1	18.4µM*	2.8%	?	-2.9%	-1.6	-0.7%
COC(=O)c1sccc1NC(=O)CNC(=O)c1ccccc1	-2.0%	0.5%	-6.6%	-1.9%	-75.9*	-0.4%
O=C(Nc1ccc(S(=O)(=O)N2CCCCC2)cc1)C1CCN(C(=O)c2ccco2)CC1	?	-1.9%	2.6%	2.3%	-2.4	-2.9%
O=C(Nc1ccc(F)cc1F)c1cc(S(=O)(=O)N2CCCCC2)c[nH]1	-14.1%	-1.2%	-4.7%	nt	nt	nt
Cc1cc(C)c(S(=O)(=O)NCCc2sc(-c3cccnc3)nc2C)c(C)c1	nt	-1.1%	2.7%	nt	nt	nt
CC(=O)Oc1ccc(-c2ccc(C(=O)Nc3cccc(S(=O)(=O)N4CCOCC4)c3)cc2)cc1	13µM*	-0.7%	?	0.6%	-3.5	0.1%
COc1ccc(/C=C2\SC(=S)N(CCCC(=O)NNC(=O)c3ccccc3O)C2=O)cc1	13µM*	-2.8%	-8.4%	-3.0%	-2.5	12.6%
COc1ccc(Cl)cc1NC(=O)CSc1cn(CC(=O)N2CCCCCC2)c2ccccc12	25.9µM*	0.5%	-7.1%	nt	nt	nt
CCCCC(=O)OCC(=O)C1(O)Cc2c(O)c3c(c(O)c2C(OC2CC(NC(=O)C(F)(F)F)C(O)C(C)O2)C1)C(=O)c1c(OC)cccc1C3=O (stereo not given)	9.2µM*	-2.1%	?	1.3%	0.9	nt
O=C(NCc1ccccc1)n1cc(P(=S)(c2ccccc2)c2ccccc2)c2ccccc21	8.2%	nt	0.5%	nt	nt	nt
Cc1ccc(C(=O)N/N=C/c2ccc([N+](=O)[O-])s2)cc1	16.4µM*	-3.5%	?	3.4%	0.8	2.2%
Cc1cc(C)n(-c2nc(NCCN(C)C)c3c4c(sc3n2)CCCC4)n1	?	6.0%	1.1%	6.3%	-0.6	39.8µM*
C[C@@]12C(=O)N(Cc3ccccc3)CC(=O)N1[C@H](/C=C/c1ccccc1)[C@@H]1C(=O)N(c3ccccc3)C(=O)[C@@H]12	-1.2%	-0.4%	-8.9%	3.2%	0.1	4.2%
CCOc1cccc(/C=C2\NC(=S)N(c3ccccc3)C2=O)c1O	-0.4%	11.2µM*	-2.8%	3.1%	0.2	-7.8%
COc1ccc(CNC(=O)Cn2c(=O)c3cccn3c3cccnc32)cc1	17.7%	11.5%	14.9%	nt	nt	nt

Assay outcomes (PubChem)
